Source: PubChem BioAssay AID1159580 (chemical genetic matrix, 2015)
Out of some 5,500 compounds screened, about 2,000 (36%) were called active. Not shown: some 18% with an inconclusive outcome. Rule as the data show it: active = normalized growth mostly below about 0.91 (no sharp cut-off); inconclusive = no clear call, values can overlap the other calls; inactive = mostly above about 0.92. Some of the results follow.

Assay: chemical genetic growth profiling, strain panel (AID 1159580);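 also: tested at 20 µM; growth read once vehicle control cultures reached saturation at 30 °C; 1 = growth at the plate median or of vehicle wells; lower values mean less growth of the strain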
Details: S. cerevisiae deletion strains, growth OD

Measured: normalized growth

O=C(/C=C/c1ccc(O)c(O)c1)OC(Cc1ccc(O)c(O)c1)C(=O)O (stereo not given)
inactive: locus YAL021C, strain ccr4, hits give low values 1.07 | locus YAL026C, strain drs2, hits give low values 1.03 | locus YAL030W, strain snc1, hits give low values 1.01 | locus YBL061C, strain skt5, hits give low values 1.05 | locus YBR009C, strain hhf1, hits give low values 1.01 | locus YBR023C, strain chs3, hits give low values 1.04 | locus YBR171W, strain sec66, hits give low values 1.01 | locus YBR231C, strain swc5, hits give low values 0.994 | locus YBR279W, strain paf1, hits give low values 1.02 | locus YCL011C, strain gbp2, hits give low values 1.02 | locus YCL016C, strain dcc1, hits give low values 1.05 | locus YCL061C, strain MRC1, hits give low values 1.03 | locus YCL069W, strain vba3, hits give low values 1.02 | locus YCR088W, strain abp1, hits give low values 1.02 | locus YDL005C, strain med2, hits give low values 1.01 | locus YDL040C, strain nat1, hits give low values 1.02 | locus YDR001C, strain nth1, hits give low values 1.02 | locus YDR069C, strain doa4, hits give low values 1.03 | locus YDR137W, strain rgp1, hits give low values 1.09 | locus YDR159W, strain sac3, hits give low values 0.922 | locus YDR195W, strain ref2 1.07 | locus YDR297W, strain sur2, hits give low values 1.02 | locus YDR334W, strain swr1, hits give low values 1.04 | locus YDR335W, strain msn5, hits give low values 1.03 | locus YDR392W, strain spt3, hits give low values 0.885 | locus YEL003W, strain gim4, hits give low values 0.999 | locus YEL037C, strain rad23, hits give low values 1.02 | locus YEL061C, strain CIN8 (second series), hits give low values 1.02 | locus YER015W, strain faa2, hits give low values 1.01 | locus YER016W, strain bim1, hits give low values 1.04 | locus YER111C, strain swi4, hits give low values 1.01 | locus YER155C, strain BEM2 (second series), hits give low values 0.997 | locus YFR010W, strain ubp6, hits give low values 0.997 | locus YGL167C, strain pmr1, hits give low values 1.01 | locus YGL173C, strain kem1, hits give low values 0.995 | locus YGL227W, strain vid30, hits give low values 1.02 | locus YGL240W, strain doc1, hits give low values 1.04 | locus YGL253W, strain hxk2, hits give low values 1.05 | locus YHR013C, strain ard1, hits give low values 0.999 | locus YHR027C, strain rpn1, hits give low values 1 | locus YHR030C, strain SLT2, hits give low values 0.982 | locus YHR079C, strain IRE1, hits give low values 0.989 | locus YHR142W, strain chs7, hits give low values 1.04 | locus YJL092W, strain hpr5, hits give low values 1.02 | locus YJL095W, strain BCK1 (second series), hits give low values 1.03 | locus YJL095W, strain BCK1, hits give low values 0.999 | locus YJL115W, strain asf1, hits give low values 1.02 | locus YJL129C, strain trk1, hits give low values 1.03 | locus YJL154C, strain vps35, hits give low values 1.02 | locus YJL164C, strain tpk1, hits give low values 0.99 | locus YJL166W, strain qcr8, hits give low values 1.03 | locus YJL187C, strain SWE1, hits give low values 1.03 | locus YJR066W, strain TOR1, hits give low values 0.912 | locus YKL160W, strain elf1, hits give low values 1.04 | locus YKR026C, strain gcn3, hits give low values 1.03 | locus YKR091W, strain srl3, hits give low values 1.01 | locus YLL001W, strain dnm1, hits give low values 1 | locus YLL026W, hits give low values 1.02 | locus YLL041C, strain sdh2, hits give low values 1.02 | locus YLR027C, strain aat2, hits give low values 1.04 | locus YLR113W, strain HOG1, hits give low values 0.979 | locus YLR221C, strain rsa3, hits give low values 0.989 | locus YLR258W, strain gsy2, hits give low values 1.01 | locus YLR262C, strain YPT6 (second series), hits give low values 1.05 | locus YLR320W, strain mms22, hits give low values 1 | locus YLR342W, strain FKS1, hits give low values 1.02 | locus YLR357W, strain rsc2, hits give low values 1.04 | locus YLR370C, strain arc18, hits give low values 1.03 | locus YLR384C, strain iki3, hits give low values 1 | locus YML120C, strain ndi1, hits give low values 0.994 | locus YMR058W, strain fet3, hits give low values 0.932 | locus YMR125W, strain sto1, hits give low values 1.02 | locus YMR129W, hits give low values 1.02 | locus YMR205C, strain PFK2, hits give low values 1.08 | locus YMR231W, strain pep5, hits give low values 1.01 | locus YNL071W, strain lat1, hits give low values 1.01 | locus YNL183C, strain NPR1, hits give low values 0.905 | locus YNL209W, strain ssb2, hits give low values 1 | locus YNL248C, strain rpa49, hits give low values 1.03 | locus YNL322C, strain KRE1 (second series), hits give low values 1.03 | locus YNR049C, strain mso1, hits give low values 1.02 | locus YOR001W, strain rrp6, hits give low values 0.965 | locus YOR070C, strain gyp1, hits give low values 1.01 | locus YOR080W, strain dia2, hits give low values 1.02 | locus YOR083W, strain WHI5, hits give low values 0.988 | locus YOR106W, strain vam3, hits give low values 1.05 | locus YOR231W, strain MKK1, hits give low values 1 | locus YOR265W, strain rbl2, hits give low values 1.01 | locus YOR270C, strain vph1, hits give low values 1.07 | locus YOR290C, strain snf2, hits give low values 1.04 | locus YPL051W, strain arl3, hits give low values 1.04 | locus YPL078C, strain atp4, hits give low values 1.06 | locus YPL106C, strain sse1, hits give low values 1.06 | locus YPL240C, strain hsp82, hits give low values 1.02 | locus YPL256C, strain CLN2, hits give low values 1
